Compounds with a hit are over-represented: about 7.3% of the library has one in this group of screens.
FLuc counter – firefly luciferase modulation, counter-screen for miR-21 project; P08659; purified FLuc, Km substrates, luminescence inhibition; Potency, µM (series often up to 57.5 µM), for the others: at the highest dose activity change, negative = inhibition, most hits filed as inhibitors; 360,000 tested, 6.9% active; AID 588342;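 further: plate controls were vehicle for no effect and reference inhibitor for full effect; nearly all actives have a fitted effect of over 55% in size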
Target sequence (P08659 whole entry, looked up): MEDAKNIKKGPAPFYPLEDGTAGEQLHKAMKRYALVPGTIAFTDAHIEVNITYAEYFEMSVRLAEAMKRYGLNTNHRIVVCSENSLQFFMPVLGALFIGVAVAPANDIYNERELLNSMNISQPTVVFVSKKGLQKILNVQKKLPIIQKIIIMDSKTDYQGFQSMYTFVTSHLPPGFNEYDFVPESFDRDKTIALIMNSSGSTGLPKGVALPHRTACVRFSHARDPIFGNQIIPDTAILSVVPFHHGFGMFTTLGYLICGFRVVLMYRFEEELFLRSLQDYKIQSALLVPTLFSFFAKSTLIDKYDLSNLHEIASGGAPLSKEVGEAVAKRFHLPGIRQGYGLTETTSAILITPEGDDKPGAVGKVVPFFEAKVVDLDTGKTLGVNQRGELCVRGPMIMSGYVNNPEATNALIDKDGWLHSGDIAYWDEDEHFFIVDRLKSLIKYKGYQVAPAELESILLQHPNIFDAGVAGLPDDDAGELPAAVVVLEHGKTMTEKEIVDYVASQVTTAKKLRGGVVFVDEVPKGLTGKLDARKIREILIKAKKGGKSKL
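Purified P. pyralis luciferase, 10 nM final, with Km-level 10 uM D-luciferin and 10 uM ATP in 50 mM Tris acetate pH 7.5, 10 mM Mg acetate, 0.01% Tween-20, 0.05% BSA; 6-point qHTS titration about 60 µM downward; luminescence read.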
SMN2 splice enh – SMN2 splice variant enhancement; Potency, µM (series often up to 46.1 µM), for inactives: at the highest dose activity change, positive = activation, actives largely listed as activators; HEK293 SMN2-luciferase splicing reporter, luminescence, 30-36 h; AID 1458; 210,000 tested, 2.8% active; further: % of control where 0% means no effect; nearly all actives have a fitted effect of over 55% in size
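HEK293 cells carry an SMN2 […]–luciferase reporter in which exon 7 inclusion puts luciferase in frame. Cells were plated 10-12 h before compound addition, then incubated 30-36 h at 37C. ONE-Glo luminescence was read; sodium butyrate at 4.5 mM final served as control.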
NPC1 promoter act – activates the NPC1 promoter; 320,000 tested, 2.4% active; Potency, µM (highest dose often 9.22 µM), for inactives: at the highest dose activation, usual class: activators; Huh7 NPC1 promoter luciferase reporter, 24 h; further: % of control where 0% means no effect; nearly all actives have a fitted effect of over 60% in size
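Compounds in DMSO were transferred onto Huh7 NPC1-luciferase reporter cells pre-incubated 2 h; after 24 h at 37 °C, Amplite reagent was dispensed and luminescence recorded 10 min later.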
Rab9 prom act – activates the Rab9 promoter; Potency, µM (top dose mostly 9.22 µM), inactives show at the highest dose activation, negative = inhibition, usual class: activators; 320,000 tested, 2.8% active; Huh7 Rab9 promoter-luciferase reporter, luminescence, 24 h; further: % of control where 0% means no effect; nearly all actives have a fitted effect of over 60% in size
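Cells were plated at 1500 per well in reduced-serum medium with 10% FBS and left 2 h. Compound in DMSO was then added for 24 h at 37 °C. Reporter signal was read by luminescence after 10 min with luciferase detection reagent.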
ELG1 genotox – genotoxicity induction in ELG1-luciferase HEK293T cells. Potency, µM (titrated, usually from 46 µM), for inactives: at the highest dose activity change, positive = activation, usual class: activators. 330,000 tested, 1.3% active. HEK293T ELG1-luciferase reporter, luminescence, 16 h; further: % of control where 0% means no effect; nearly all actives have a fitted effect of over 60% in size
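16 hr compound incubation (37 °C, 5% CO2) of HEK293T cells carrying luciferase-tagged ELG1; luciferase then measured by ONE-Glo luminescence after 30 min at RT.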
p53 reactivator – mutant p53 re-activation in reporter cells | H1299 p53-A138V BP100-luciferase reporter, luminescence, 24 h | Potency, µM (doses to about 92.2 µM), without a hit: at the top dose activity change, positive = activation, actives largely listed as activators | 320,000 tested, 0.063% active | AID 504706; further: % of control where 0% means no effect; nearly all actives have a fitted effect of over 45% in size
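p53-null H1299 cells stably carrying temperature-sensitive p53-A138V and a BP100-luciferase reporter were pinned with compounds (4-point, 1:5 series) and held 24 hrs at 37 deg C. Luminescence was read 10 min after detection reagent.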
An asterisk follows results filed as active; ? = inconclusive; . = no result shown; [ ] = remark or other dose. The call rests on the fitted dose curve; in most records, active means well fitted curve in the direction sought with a large enough effect; inconclusive means small, poorly fitted or top-dose-only effect, or another doubt; inactive means no such curve, though single readings can be large; an effect the other way counts as inactive or inconclusive. Potency means the concentration at half of the fitted maximal effect.

SMILES | FLuc counter | SMN2 splice enh | NPC1 promoter act | Rab9 prom act | ELG1 genotox | p53 reactivator
Cc1cc(NC(=O)c2cc(-c3cccc(Cl)c3)on2)nn1Cc1ccc(Cl)cc1 | -2% | -29% | . | . | . | .
Cc1c(C(=O)N/N=C/c2ccc(O)c(Br)c2)sc(N)c1C#N | 13µM* | ? | -4% | -6% | ? | ?
COc1ccc(C2=Nn3c(nc4sc(C(=O)Nc5cccc(C)c5)c(C)c4c3=O)SC2)cc1 | -3% | . | . | . | . | .
Nc1cc(-c2nc3ncccc3o2)ccc1Cl | 19µM* | 10µM* | ? | 4µM* | ? | ?
Cc1ccc(C(=O)Nc2ccc3c(c2)CCC3)cc1S(=O)(=O)N1CCOCC1 | 17µM* | ? | ? | 2.2µM* | ? | 0%
O=C(c1cnccn1)N1CCC2(CC1)CCN(c1ccccc1)CC2 | . | -24% | . | . | . | .
O=C(O)C(c1ccccc1)N1C(=O)/C(=C/c2cccs2)SC1=S (configuration not stated) | ? | . | 0% | 1% | 1% | -2%
O=C(Nc1ncccn1)c1cc(-c2cccc(Br)c2)nc2ccccc12 | 27µM* | -15% | 0% | -4% | -8% | -7%
O=C(NN1C(=O)/C(=C/C=C/c2ccccc2)SC1=S)c1ccncc1 | 13µM* | -20% | -7% | 3% | -5% | 18%
CC(=O)Oc1ccc(C(=O)NCCc2ccccc2)cc1 | 9.5µM* | 8.9µM* | 0.4µM* | 0.5µM* | 15% | 13%
CCOC(=O)C(=CNc1ccc2c(c1)CCN2C(C)=O)C(=O)OCC | 12µM* | . | 17% | 28% | -1% | 0%
CC(=O)c1c(C)[nH]c(C(=O)Nc2ccc(Cl)cc2)c1C | 9.5µM* | . | 3.2µM* | 1.8µM* | 0% | ?
O=C(O)CCC/C=C\C[C@H]1C(=O)C[C@@H](O)[C@@H]1/C=C/[C@@H](O)CCc1ccccc1 | . | -4% | . | . | . | .
Cc1cc(C)c(NC(=O)CN2C(=O)c3cccnc3Oc3ccc(C)cc32)c(C)c1 | 2% | . | . | . | . | .
Cc1[nH]c2ccccc2c1C(=O)C(=O)N1CCOCC1 | 4% | . | -7% | 3% | 8% | 16%
CCN(CC)S(=O)(=O)c1cc(NC(=O)CNc2cccc(S(=O)(=O)N3CCOCC3)c2)ccc1C | 6% | . | -28% | -34% | 5.2µM* | 0%
CC(C)(C)NC(=O)c1sccc1C(=O)O | 15µM* | -14% | 0% | -1% | 2% | ?
CC(C)OC(=O)c1c(NC(=O)C2c3ccccc3Oc3ccccc32)sc2c1CCCC2 | -1% | -7% | . | . | . | .
CCc1nnc(NC(=O)c2ccncc2)s1 | -17% | -3% | -2% | 1% | 8% | 2%
CCCCn1c(=O)[nH]c2nc3cc(N)ccc3nc2c1=O | -26% | ? | ? | 3.2µM* | 17% | ?
Cc1ccc(C(=O)O/N=C/c2c(Cl)n(C)c3ccccc23)cc1 | 2.7µM* | ? | 0% | 0% | -1% | -3%
c1csc(-c2ccc(N3CCOCC3)nn2)c1 | 2.4µM* | . | 0.4µM* | 0.5µM* | ? | -2%
Cc1ccc(C(=O)c2cc3c(cc2[N+](=O)[O-])OCCO3)cc1 | -16% | 17% | 0% | 2% | 9% | 33%
COc1cc(/C=C2/SC(=S)N(CC(=O)O)C2=O)ccc1OC(=O)c1cccs1 | 4.8µM* | . | 0% | 3% | 0% | 0%
CCOC(=O)c1oc2c(c1C)/C(=N/O)CCC2 | ? | 22µM* | ? | 26% | ? | 9%
SMILES | FLuc counter | SMN2 splice enh | NPC1 promoter act | Rab9 prom act | ELG1 genotox | p53 reactivator
N#CCCN1CCCc2cc(N=Nc3ccc(C(F)(F)F)cc3)ccc21 | 13µM* | . | ? | ? | 11% | 6%
Cc1c(C)c2ccc(OCC(=O)Nc3cccnc3)c(C)c2oc1=O | 11µM* | . | ? | 20% | ? | ?
CN1CCN(c2ccc(NC(=O)N3CCc4ccccc43)cc2)CC1 | 0.76µM* | . | 0.32µM* | 0.11µM* | 0.46µM* | ?
COc1ccccc1/C=N/Nc1cc(C)nc2ccc(C)cc12 | -12% | . | 16% | 11% | 7% | .
Nc1cc(Nc2ccc(Br)cc2)nc(N)n1 | 13µM* | . | 3.5µM* | ? | ? | 7%
O=C(Nc1ccc2nc(-c3ccco3)c(-c3ccco3)nc2c1)NC1CC1 | 6µM* | -19% | 18% | 28% | 0% | 11%
O[C@@H](COc1cccc2ccccc12)CN1CCOCC1 | . | -16%[9.22 µM] | . | . | . | .
CCc1ccc(C2=NN(C(=O)OC)C(O)(C(F)(F)F)C2)cc1 (configuration not stated) | 2.7µM* | -2% | 0.45µM* | 0.63µM* | ? | 13%
Cc1ccc(C2=Nc3ccc(Br)cc3C(c3ccncc3)=NN2)cc1 | 27µM* | -99% | -3% | 27% | 3% | 7%
N[C@@H](Cc1ccccc1)C(=O)N1CCC(C(=O)NCC(=O)NCC(=O)O)CC1 | 1% | . | -3% | -10% | 3% | 3%
Cc1cc(Nc2cccc(Cl)c2)nc2ccc(NC(=O)COc3ccc(Cl)cc3)cc12 | -2% | . | . | . | . | .
CCOc1ccc(C(CC(=O)O)NC(=O)COc2ccc3ccccc3c2)cc1OC (configuration not stated) | -6% | . | -4% | -4% | 0% | -2%
CCc1ccc(OC(=O)/C=C/c2ccco2)cc1 | 0.85µM* | . | 16% | 12% | 4% | 0%
Cc1ccccc1NC(=O)CSc1c(C(C)C)cnc2c1c(=O)n(C)c(=O)n2C | -6% | . | . | . | . | .
Cc1scc(C(=O)N/N=C/c2ccc([N+](=O)[O-])o2)c1C | -22% | . | -20% | -31% | -15% | -50%
CSc1ccc(-c2ccco2)nn1 | ? | . | ? | 3.2µM* | ? | ?
COc1ccc(-c2nc3nc(C)cc(=O)n3[nH]2)cc1 | 17µM* | 1% | -3% | 18% | 3% | 0%
CCc1cccc(C)c1NC(=O)Cn1c(=O)cc(C(F)(F)F)c2c(C)nn(C)c21 | -3% | . | . | . | . | .
O=C(CSc1ccc(-c2ccc(F)cc2)nn1)N1CCCc2ccccc21 | ? | -27% | 0% | -1% | -12% | -8%
CC1CCc2c(sc3[nH]c(=S)n(C)c(=O)c23)C1 (configuration not stated) | 19µM* | . | 12% | 23% | -6% | 15%
O=C1C2C3C=CC(C3)C2C(=O)N1c1ccc2ccccc2n1 (configuration not stated) | ? | -1% | 1% | 2% | 1% | 8%
CCOc1c(Nc2ccc(C(C)C)cc2)c(=O)c1=O | 13µM* | . | -2% | 1% | 1% | 9%
COC(=O)c1cc2sccc2n1Cc1ccc(F)cc1Cl | -13% | 1% | . | . | . | .

Compound activity: PubChem, National Center for Advancing Translational Sciences (NCATS)
